Experimental data as given in the supplement of paper PMC10849652.
Targets with a hit are over-represented here; the source holds about 8,800 in all. About 0.5% of all pairs of compound and target were hits. Values without a mark were called inactive.

Tests used:
Experiment in all cases: log2 fold change, soluble protein after heating vs DMSO (PISA); higher = thermal stabilisation; K562 lysate, 10 uM; active = over 0.2 and 3.5 SD of the protein, either way, in both replicates (recomputed)
[1] = compound: CN1CC[C@H](c2c(O)cc(O)c3c(=O)cc(-c4ccccc4Cl)oc23)[C@H](O)C1 [alvocidib]
Summary of the method: (§1)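 Dounce homogenisation of K562 pellets in PBS pH 7.4 with 1 mM MgCl2 produced a crude extract, used at 1 mg/mL protein. Exposure to 10 μM compound lasted 30 min, and aliquots were then heated for 3 min across 48°C-58°C, pooled and brought to 0.5% NP-40 at 4°C. The supernatant after 21,000xg for 90 min was quantified by TMTpro 16plex LC-MS/MS with channel sums equalised. Duplicate values are given as log-two fold change in thermal stability relative to solvent controls.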

[2] = compound: CN1CCc2c(c3ccccc3n2Cc2ccc(C(=O)NO)cc2)C1 [Tubastatin A]
Summary of the method: as §1

[3] = compound: CNC(=O)C1=CC=CC=C1NC2=NC(=NC=C2Cl)NC3=C(C=C(C=C3)N4CCOCC4)OC
Summary of the method: as §1

[4] = compound: CNC(=O)c1ccc(Nc2ncc(C(F)(F)F)c(NCc3nccnc3N(C)S(C)(=O)=O)n2)cc1 [defactinib]
Summary of the method: as §1

[5] = compound: CNc1nc(-c2ccc3c(N)n[nH]c3c2)cc(N2C[C@@H](C(=O)NC3CCCCC3)CC[C@H]2C)n1
Summary of the method: as §1

[6] = compound: COC(=O)N[C@@H](C)CNc1nccc(-c2cn(C(C)C)nc2-c2cc(Cl)cc(NS(C)(=O)=O)c2F)n1 [encorafenib]
Summary of the method: as §1

[7] = compound: COC(=O)[C@H](CCSC)NC(=O)C1=C(C=C(C=C1)NC[C@H](CS)N)C2=CC=CC=C2
Summary of the method: as §1

[8] = compound: COc1cc(Nc2ncc3c(n2)-c2ccc(Cl)cc2C(c2c(F)cccc2OC)=NC3)ccc1C(=O)O [alisertib]
Summary of the method: as §1

[9] = compound: COc1cc2nc(-c3cc(F)ccc3O)nc(N[C@@H]3CNC[C@H]3C(C)(C)O)c2cc1OC
Summary of the method: as §1

[10] = compound: COc1cc2ncnc(Nc3ccc(F)c(Cl)c3)c2cc1OCCCN1CCOCC1 [gefitinib]
Summary of the method: as §1

[11] = compound: CS(=O)(=O)CCNCc1ccc(-c2ccc3ncnc(Nc4ccc(OCc5cccc(F)c5)c(Cl)c4)c3c2)o1 [lapatinib]
Summary of the method: as §1

[12] = compound: CS(=O)(=O)N1CCN(Cc2cc3nc(-c4cccc5[nH]ncc45)nc(N4CCOCC4)c3s2)CC1 [pictilisib]
Summary of the method: as §1

[13] = compound: C[C@@H](Oc1cc(-c2cnn(C3CCNCC3)c2)cnc1N)c1c(Cl)ccc(F)c1Cl [crizotinib]
Summary of the method: as §1

[14] = compound: C[C@H](C1=CC=C(C=C1)C(=O)NC2=C3C=CNC3=NC=C2)N
Summary of the method: as §1

[15] = compound: C[C@H](Nc1ncnc2nc[nH]c12)c1cc2cccc(Cl)c2c(=O)n1-c1ccccc1 [duvelisib]
Summary of the method: as §1

[16] = compound: Cc1cc(Nc2cc(CN3CCOCC3)c3nc(C)c(Cc4ccc(Cl)cc4F)n3n2)n[nH]1 [gandotinib]
Summary of the method: as §1

[17] = compound: Cc1cc(Nc2cc(N3CCN(C)CC3)nc(Sc3ccc(NC(=O)C4CC4)cc3)n2)n[nH]1 [tozasertib]
Summary of the method: as §1

[18] = compound: Cc1ccc(-n2nc(C(C)(C)C)cc2NC(=O)Nc2ccc(OCCN3CCOCC3)c3ccccc23)cc1 [doramapimod]
Summary of the method: as §1

[19] = compound: Cc1ccc(NC(=O)c2ccc(CN3CC[C@H](N(C)C)C3)c(C(F)(F)F)c2)cc1Nc1nccc(-c2cncnc2)n1 [bafetinib]
Summary of the method: as §1

[20] = compound: Cc1cccc(CC(=O)N2CCc3c2ccc(-c2cn(C)c4ncnc(N)c24)c3F)n1
Summary of the method: as §1

UniProt Q92564, sequence (Q92564 whole entry, looked up): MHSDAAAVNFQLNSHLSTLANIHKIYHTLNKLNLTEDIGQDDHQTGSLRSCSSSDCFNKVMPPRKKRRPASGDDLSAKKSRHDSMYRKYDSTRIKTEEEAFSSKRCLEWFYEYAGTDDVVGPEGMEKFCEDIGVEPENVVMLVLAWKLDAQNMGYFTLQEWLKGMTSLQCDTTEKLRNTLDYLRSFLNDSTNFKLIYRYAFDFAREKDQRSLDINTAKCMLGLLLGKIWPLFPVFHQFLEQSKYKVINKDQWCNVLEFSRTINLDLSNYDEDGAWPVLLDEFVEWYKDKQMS
UniProt O15111, sequence (O15111 whole entry, looked up): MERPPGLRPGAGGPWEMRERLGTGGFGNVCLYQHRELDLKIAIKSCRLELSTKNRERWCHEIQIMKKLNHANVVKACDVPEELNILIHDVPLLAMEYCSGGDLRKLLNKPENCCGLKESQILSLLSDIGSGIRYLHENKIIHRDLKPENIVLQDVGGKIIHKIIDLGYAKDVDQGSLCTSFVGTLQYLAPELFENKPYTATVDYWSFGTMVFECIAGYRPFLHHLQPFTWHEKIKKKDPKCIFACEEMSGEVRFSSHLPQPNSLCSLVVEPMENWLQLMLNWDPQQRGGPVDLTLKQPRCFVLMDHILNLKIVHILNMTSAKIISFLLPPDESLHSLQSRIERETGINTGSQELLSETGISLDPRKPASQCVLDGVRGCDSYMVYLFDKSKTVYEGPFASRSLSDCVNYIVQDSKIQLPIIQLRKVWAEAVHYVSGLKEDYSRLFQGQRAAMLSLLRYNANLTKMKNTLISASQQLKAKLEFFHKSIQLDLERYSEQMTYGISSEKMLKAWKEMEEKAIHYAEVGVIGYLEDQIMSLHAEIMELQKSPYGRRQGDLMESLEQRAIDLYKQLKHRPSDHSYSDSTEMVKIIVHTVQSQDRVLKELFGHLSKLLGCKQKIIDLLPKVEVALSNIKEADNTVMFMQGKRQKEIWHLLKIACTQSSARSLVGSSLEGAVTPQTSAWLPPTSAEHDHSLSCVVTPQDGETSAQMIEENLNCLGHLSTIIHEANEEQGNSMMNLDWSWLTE
UniProt P41240, sequence (P41240 whole entry, looked up): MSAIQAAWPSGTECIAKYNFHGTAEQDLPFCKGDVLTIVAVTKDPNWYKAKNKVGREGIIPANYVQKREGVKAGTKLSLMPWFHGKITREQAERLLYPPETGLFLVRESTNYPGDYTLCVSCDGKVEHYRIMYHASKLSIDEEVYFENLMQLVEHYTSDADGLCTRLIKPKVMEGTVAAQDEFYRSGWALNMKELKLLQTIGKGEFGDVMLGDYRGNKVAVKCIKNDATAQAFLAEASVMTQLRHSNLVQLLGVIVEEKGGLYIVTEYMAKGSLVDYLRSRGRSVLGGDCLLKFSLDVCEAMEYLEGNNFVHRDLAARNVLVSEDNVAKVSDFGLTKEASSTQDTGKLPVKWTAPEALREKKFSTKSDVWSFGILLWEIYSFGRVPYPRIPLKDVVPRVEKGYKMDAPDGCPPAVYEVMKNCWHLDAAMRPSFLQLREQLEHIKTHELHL
UniProt Q07973, sequence (Q07973 whole entry, looked up): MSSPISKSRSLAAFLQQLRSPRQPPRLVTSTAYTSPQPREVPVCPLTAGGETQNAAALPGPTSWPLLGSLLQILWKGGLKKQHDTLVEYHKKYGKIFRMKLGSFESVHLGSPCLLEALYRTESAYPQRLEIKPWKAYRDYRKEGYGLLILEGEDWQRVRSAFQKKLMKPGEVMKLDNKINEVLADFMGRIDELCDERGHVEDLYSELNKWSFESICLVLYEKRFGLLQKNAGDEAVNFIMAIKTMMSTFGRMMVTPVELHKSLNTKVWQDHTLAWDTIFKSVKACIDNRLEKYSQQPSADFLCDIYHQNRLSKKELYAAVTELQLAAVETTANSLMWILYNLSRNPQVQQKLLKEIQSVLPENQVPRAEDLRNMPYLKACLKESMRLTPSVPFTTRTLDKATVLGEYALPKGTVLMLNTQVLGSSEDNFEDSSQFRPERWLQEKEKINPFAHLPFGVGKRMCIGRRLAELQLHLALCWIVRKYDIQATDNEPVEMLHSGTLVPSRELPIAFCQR
UniProt Q9Y315, sequence (Q9Y315 whole entry, looked up): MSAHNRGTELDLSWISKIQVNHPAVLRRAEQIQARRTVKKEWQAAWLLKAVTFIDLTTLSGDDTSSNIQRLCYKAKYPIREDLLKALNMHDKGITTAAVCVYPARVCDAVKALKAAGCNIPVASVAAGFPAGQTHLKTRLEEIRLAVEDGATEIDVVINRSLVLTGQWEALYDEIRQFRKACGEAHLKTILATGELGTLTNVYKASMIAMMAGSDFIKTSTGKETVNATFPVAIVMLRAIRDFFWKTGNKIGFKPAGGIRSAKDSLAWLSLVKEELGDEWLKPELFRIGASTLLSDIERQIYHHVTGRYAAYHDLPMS
UniProt Q13057, sequence (Q13057 whole entry, looked up): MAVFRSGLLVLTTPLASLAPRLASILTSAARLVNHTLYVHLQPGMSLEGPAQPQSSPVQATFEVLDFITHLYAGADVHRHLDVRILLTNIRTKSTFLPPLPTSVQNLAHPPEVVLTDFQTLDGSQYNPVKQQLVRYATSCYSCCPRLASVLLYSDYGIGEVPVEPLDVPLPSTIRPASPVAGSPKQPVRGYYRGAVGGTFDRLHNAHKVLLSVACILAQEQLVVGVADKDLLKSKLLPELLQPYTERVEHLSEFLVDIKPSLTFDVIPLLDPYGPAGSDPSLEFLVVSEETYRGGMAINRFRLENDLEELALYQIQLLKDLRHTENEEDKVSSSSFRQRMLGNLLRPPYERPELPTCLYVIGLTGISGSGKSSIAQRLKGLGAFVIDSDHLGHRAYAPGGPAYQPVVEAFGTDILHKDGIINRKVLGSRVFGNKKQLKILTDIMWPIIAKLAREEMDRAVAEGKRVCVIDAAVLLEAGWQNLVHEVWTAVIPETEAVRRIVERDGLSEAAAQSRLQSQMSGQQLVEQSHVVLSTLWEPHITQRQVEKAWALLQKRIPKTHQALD
UniProt Q92466, sequence (Q92466 whole entry, looked up): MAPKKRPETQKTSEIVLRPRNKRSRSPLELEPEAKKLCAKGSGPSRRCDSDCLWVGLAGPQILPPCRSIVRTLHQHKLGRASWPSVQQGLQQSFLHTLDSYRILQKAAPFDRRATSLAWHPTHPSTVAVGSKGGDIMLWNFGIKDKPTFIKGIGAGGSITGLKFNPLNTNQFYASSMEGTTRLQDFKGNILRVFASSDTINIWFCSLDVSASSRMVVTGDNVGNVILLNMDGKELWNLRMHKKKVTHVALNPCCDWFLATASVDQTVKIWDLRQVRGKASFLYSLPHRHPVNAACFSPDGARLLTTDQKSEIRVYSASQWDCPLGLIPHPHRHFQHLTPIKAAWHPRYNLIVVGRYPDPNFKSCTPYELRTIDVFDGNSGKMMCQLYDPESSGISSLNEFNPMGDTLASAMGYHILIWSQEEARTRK
UniProt P00374, sequence (P00374 whole entry, looked up): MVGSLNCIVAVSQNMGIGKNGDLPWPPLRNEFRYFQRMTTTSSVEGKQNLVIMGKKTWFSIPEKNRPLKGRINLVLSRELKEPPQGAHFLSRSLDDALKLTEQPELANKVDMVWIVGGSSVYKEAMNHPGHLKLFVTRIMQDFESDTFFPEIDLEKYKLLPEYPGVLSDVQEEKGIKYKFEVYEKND
UniProt Q99828, sequence (Q99828 whole entry, looked up): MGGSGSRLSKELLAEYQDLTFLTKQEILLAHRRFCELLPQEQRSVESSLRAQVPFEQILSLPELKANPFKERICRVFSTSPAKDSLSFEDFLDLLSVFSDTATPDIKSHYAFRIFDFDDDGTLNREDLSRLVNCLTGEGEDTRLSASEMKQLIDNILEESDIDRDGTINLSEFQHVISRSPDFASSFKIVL
UniProt Q5EBM0, sequence (Q5EBM0 whole entry, looked up): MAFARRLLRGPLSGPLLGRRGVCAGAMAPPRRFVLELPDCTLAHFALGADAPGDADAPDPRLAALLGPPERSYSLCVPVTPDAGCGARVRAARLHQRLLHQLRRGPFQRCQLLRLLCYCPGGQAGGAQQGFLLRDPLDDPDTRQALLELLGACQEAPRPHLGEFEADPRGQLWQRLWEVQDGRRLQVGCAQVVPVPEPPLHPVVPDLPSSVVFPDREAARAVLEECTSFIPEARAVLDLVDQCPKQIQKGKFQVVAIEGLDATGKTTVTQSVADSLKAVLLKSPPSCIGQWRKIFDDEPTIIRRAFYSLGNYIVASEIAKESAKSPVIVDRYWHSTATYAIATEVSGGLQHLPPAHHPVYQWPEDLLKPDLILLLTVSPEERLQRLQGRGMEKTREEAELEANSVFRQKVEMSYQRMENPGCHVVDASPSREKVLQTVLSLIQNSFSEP
UniProt P21964, sequence (P21964 whole entry, looked up): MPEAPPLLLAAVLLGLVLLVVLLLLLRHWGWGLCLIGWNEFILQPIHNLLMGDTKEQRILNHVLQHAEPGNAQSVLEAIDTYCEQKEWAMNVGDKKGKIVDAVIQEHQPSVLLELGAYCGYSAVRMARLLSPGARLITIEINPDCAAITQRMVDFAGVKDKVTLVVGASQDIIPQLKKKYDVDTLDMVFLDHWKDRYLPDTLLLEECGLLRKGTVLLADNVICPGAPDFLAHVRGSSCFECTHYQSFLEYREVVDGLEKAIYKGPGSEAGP
UniProt O76075, sequence (O76075 whole entry, looked up): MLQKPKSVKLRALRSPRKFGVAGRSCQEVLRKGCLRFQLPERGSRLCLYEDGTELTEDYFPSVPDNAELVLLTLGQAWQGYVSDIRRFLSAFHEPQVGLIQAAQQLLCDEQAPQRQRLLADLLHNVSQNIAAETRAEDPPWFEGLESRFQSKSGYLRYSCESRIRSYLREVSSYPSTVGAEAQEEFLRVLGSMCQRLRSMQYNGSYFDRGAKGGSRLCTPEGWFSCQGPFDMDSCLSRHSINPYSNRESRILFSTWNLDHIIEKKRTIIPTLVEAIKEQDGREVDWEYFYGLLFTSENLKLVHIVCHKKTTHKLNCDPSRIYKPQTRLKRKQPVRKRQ

Target	log2 fold change [1]	log2 fold change [2]	log2 fold change [3]	log2 fold change [4]	log2 fold change [5]	log2 fold change [6]	log2 fold change [7]	log2 fold change [8]	log2 fold change [9]	log2 fold change [10]	log2 fold change [11]	log2 fold change [12]	log2 fold change [13]	log2 fold change [14]	log2 fold change [15]	log2 fold change [16]	log2 fold change [17]	log2 fold change [18]	log2 fold change [19]	log2 fold change [20]
DFFB (UniProt O76075)	-0.042	-0.007	-0.022	-0.033	-0.022	-0.012	0.015	-0.006	0.011	0.231 (active)	0.003	-0.016	0.023	0.003	-0.008	0.015	0.049	-0.07	-0.028	-0.021
DHFR (UniProt P00374)	0.03	-0.111	-0.001	0.039	-0.023	0.01	0.141	0.017	-0.192	0.028	-0.012	-0.069	-0.054	0.04	-0.015	-0.099	0.022	0.011	-0.047	-0.077
CHUK (UniProt O15111)	0.029	-0.203	0.077	0.089	-0.039	-0.021	0.121	0.018	0.052	-0.06	0.001	-0.031	-0.067	0.112	0.036	-0.067	0.024	0.008	-0.001	-0.048
DEF6 (UniProt Q9H4E7)	-0.036	-0.154	0.027	-0.07	0.039	0.019	-0.002	0.097	0.013	-0.01	-0.021	0.057	-0.095	-0.049	0.013	0.032	0.009	0	0.151	0.188
DICER1 (UniProt Q9UPY3)	-0.032	-0.172	0.112	0.046	-0.003	0.037	0.039	0.012	-0.022	-0.027	-0.02	-0.071	-0.075	-0.075	-0.05	0.02	0.035	0.039	-0.11	0.084
CMPK2 (UniProt Q5EBM0)	-0.046	0.005	0.018	0.027	-0.006	0.01	0.028	-0.026	0.018	-0.022	0.065	0	0.007	-0.074	0.043	0.008	0.018	-0.01	-0.061	0.056
DDB2 (UniProt Q92466)	0	0.06	0.041	0.262 (active)	0.069	0.079	-0.065	0.045	0.055	-0.131	-0.03	-0.025	-0.025	-0.01	0.014	0.046	-0.026	0.05	0.023	0.008
DERA (UniProt Q9Y315)	0.121	0.018	0.033	-0.003	0.085	-0.005	-0.053	-0.059	-0.01	0.087	-0.002	-0.028	-0.015	0.732 (active)	-0.004	-0.072	-0.028	-0.001	0.012	-0.132
COMT (UniProt P21964)	0.012	-0.162	-0.016	0.016	-0.013	0.028	0.059	0.022	0.025	0.013	-0.006	-0.007	0.019	-0.052	-0.015	-0.008	-0.008	0.038	0.012	0.01
COASY isoform 2 (UniProt Q13057)	0.015	-0.124	-0.003	0.064	-0.023	-0.012	0.032	0.023	-0.025	-0.005	-0.01	0.021	-0.084	-0.072	0.004	0.009	-0.022	-0.007	-0.043	0.029
DCUN1D4 isoform 3 (UniProt Q92564)	-0.276	0.081	0.003	0.014	0.035	0.034	0.131	0.055	-0.043	-0.049	0.072	0.046	-0.02	0.001	0.02	-0.104	-0.009	0.004	-0.003	-0.039
CIB1 (UniProt Q99828)	-0.003	-0.037	0.01	0.038	0.041	-0.001	-0.215	-0.031	0.072	-0.124	-0.073	0.047	-0.046	0.023	-0.006	-0.008	0.06	0.051	0.115	0.059
CORO7 isoform 3 (UniProt P57737)	0.023	-0.087	-0.008	0.028	0.007	-0.008	0.114	0.007	-0.069	-0.047	0.009	-0.016	-0.063	0.06	0.004	-0.119	0.005	0.013	0.001	-0.067
CSK (UniProt P41240)	0.076	-0.088	0.262	0.068	-0.027	-0.026	-0.063	0.072	-0.008	-0.01	-0.022	-0.017	0.259	-0.075	-0.026	0.377	0.098	-0.005	0.41	0
CYP24A1 (UniProt Q07973)	-0.258	0.163	-0.021	-0.158	0.226	0.011	0.043	0.049	0.13	-0.05	-0.099	0.015	-0.289	-0.462 (active)	0.077	0.235	-0.02	0.006	-0.209	0.325
DOCK10 (UniProt Q96BY6)	-0.354	-0.028	0.208	0.133	0.046	0.067	-0.002	0.05	-0.042	0.084	-0.025	-0.024	-0.461	-0.641 (active)	0.003	0.231	0	0.137	-0.226	0.379
